# Activity calls are given as the source filed them.
# Tests used:
# [1] = test system: PRMT1 (protein arginine N-methyltransferase 1); test: PRMT1 binders on small-molecule microarrays, primary screen, biochemical, small-molecule microarray, 635 nm fluorescence (AID 1088); settings: small-molecule microarray binding, higher = more signal;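 further: binding of Prmt1 protein to compounds spotted on small-molecule microarray slides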
# [2] = yeast growth modulation, basal conditions, primary screen, YJM789 clinical isolate, OD600, 24 h (AID 1089);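 further: growth of clinical yeast isolate S. cerevisiae YJM 789 seeded 1000 cells per well; test concentration not given here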; settings: S. cerevisiae YJM789 growth, higher = more signal, called active from +8 up or from −8 down
# [3] = fission yeast growth modulation, primary screen, strain 972, OD600, 24 h, no modulator (AID 1090);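 further: basal condition with compound alone and no growth modifier present; test concentration not given here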; settings: S. pombe 972 growth, higher = more signal, called active from +8 up or from −8 down
# [4] = S. cerevisiae growth modulation with rapamycin, primary screen, strain BY4716, OD600, 96 h (AID 1091); settings: higher = more signal, called active from +8 up or from −8 down; further: test concentration not given here
# [5] = molecular target: Torsin-1A-interacting protein 2 (Homo sapiens) (UniProt Q8NFQ8); test: LULL1 binders on small-molecule microarray, primary screen, cell lysate, human LULL1 lysate, 635/667 nm fluorescence (AID 1092); settings: hLULL1 lysate binding, 635 nm fluorescence, higher = more signal;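 further: probe is lysate of COS7 cells overexpressing human LULL1; score merges per-feature 667 nm fluorescence with signal-to-noise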
# [6] = E. coli growth modulation, two-sided OD650, primary screen, E. coli filamentation project, strain DRC41, 24 h (AID 1093); settings: OD650, 24 h, higher = more signal, called active from +8 up or from −8 down;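 further: MC1000 strain lacking acrAB efflux and sulA so SOS filamentation is blocked; test concentration not given here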
# [7] = small-molecule microarray binders of probe aLefty2, primary screen, biochemical, biotinylated probe, 635/667 nm fluorescence (AID 1094); settings: higher = more signal;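 further: score merges spot fluorescence near 667 nm with spot signal-to-noise ratio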
# [8] = test system: Noggin (protein binding on small-molecule microarray); test: Noggin binders on small-molecule microarray, primary screen, biochemical, 635/667 nm fluorescence (AID 1095); settings: 635 nm fluorescence, higher = more signal;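 further: score merges 667 nm feature fluorescence with signal to noise over triplicate slides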
# [9] = molecular target: Neurogenic locus notch homolog protein 3 (Homo sapiens) (UniProt Q9UM47); test: NOTCH3 binders on small-molecule microarray, primary screen, biochemical, 635/667 nm fluorescence (AID 1096); settings: NOTCH3 binding, 635 nm fluorescence, higher = more signal
# [10] = small-molecule microarray binders of probe aEGFR, primary screen, biochemical, biotinylated probe, 635/667 nm fluorescence (AID 1097); settings: higher = more signal;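 further: probe is a biotinylated anti-EGFR antibody binding compounds printed on slides; score combines fluorescence near 667 nm and signal to noise of each spot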
# Sequence of Neurogenic locus notch homolog protein 3 (Homo sapiens) (Q9UM47 whole entry, looked up): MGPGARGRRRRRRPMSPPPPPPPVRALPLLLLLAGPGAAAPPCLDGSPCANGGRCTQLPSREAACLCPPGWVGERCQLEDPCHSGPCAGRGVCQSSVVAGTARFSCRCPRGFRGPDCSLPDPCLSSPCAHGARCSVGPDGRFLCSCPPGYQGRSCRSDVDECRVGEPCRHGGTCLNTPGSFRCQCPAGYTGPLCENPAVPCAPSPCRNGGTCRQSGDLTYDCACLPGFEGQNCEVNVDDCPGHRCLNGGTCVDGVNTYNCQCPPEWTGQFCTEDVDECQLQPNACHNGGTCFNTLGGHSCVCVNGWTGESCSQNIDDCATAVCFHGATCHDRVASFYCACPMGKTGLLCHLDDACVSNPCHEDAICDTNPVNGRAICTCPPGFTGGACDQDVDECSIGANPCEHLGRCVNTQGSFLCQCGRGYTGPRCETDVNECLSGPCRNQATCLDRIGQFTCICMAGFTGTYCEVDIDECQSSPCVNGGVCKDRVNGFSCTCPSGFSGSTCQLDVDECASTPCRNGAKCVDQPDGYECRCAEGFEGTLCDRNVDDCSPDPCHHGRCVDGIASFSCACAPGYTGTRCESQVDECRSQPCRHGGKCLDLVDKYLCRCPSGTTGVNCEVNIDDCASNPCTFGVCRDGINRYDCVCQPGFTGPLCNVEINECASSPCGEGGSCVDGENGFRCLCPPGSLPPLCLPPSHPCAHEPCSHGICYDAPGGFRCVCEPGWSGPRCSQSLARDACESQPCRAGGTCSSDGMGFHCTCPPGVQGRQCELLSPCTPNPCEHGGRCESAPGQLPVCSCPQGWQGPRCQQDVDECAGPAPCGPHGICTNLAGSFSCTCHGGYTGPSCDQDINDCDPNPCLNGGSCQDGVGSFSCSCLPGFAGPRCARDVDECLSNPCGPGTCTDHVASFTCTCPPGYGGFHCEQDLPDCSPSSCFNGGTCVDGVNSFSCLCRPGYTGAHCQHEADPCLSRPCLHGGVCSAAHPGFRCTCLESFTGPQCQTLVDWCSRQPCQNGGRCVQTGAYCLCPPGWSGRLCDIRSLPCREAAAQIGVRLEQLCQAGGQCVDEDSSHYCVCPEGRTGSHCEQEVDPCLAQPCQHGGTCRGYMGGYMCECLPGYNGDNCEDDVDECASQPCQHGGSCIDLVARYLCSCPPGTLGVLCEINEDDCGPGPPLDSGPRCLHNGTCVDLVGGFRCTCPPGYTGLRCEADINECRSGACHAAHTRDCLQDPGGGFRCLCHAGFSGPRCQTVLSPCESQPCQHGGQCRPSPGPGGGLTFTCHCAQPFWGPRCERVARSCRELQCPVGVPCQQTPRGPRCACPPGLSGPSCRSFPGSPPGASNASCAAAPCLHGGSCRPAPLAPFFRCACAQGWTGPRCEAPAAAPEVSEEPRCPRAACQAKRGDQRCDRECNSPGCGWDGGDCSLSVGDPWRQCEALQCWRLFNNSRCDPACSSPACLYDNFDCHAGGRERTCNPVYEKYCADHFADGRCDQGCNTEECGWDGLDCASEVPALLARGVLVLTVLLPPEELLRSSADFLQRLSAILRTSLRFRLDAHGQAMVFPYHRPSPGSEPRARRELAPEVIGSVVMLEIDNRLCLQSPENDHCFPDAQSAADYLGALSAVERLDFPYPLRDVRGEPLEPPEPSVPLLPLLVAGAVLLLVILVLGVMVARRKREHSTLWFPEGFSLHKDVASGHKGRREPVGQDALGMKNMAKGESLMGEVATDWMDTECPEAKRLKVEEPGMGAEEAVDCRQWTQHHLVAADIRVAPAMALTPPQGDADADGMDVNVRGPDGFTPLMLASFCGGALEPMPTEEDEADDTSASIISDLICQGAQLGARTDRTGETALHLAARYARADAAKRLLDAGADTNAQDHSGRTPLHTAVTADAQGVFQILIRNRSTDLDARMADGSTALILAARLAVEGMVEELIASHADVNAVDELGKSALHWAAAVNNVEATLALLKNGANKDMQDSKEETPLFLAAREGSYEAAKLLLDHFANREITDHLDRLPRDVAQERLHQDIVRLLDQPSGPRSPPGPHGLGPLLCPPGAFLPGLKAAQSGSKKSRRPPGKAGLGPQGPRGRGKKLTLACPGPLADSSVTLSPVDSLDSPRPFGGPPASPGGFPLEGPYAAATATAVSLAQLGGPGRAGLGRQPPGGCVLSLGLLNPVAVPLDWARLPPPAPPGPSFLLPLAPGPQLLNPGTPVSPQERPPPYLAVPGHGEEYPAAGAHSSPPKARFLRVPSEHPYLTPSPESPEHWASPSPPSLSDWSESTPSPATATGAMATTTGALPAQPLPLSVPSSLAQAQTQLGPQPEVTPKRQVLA
# Sequence of Torsin-1A-interacting protein 2 (Homo sapiens) (Q8NFQ8 whole entry, looked up): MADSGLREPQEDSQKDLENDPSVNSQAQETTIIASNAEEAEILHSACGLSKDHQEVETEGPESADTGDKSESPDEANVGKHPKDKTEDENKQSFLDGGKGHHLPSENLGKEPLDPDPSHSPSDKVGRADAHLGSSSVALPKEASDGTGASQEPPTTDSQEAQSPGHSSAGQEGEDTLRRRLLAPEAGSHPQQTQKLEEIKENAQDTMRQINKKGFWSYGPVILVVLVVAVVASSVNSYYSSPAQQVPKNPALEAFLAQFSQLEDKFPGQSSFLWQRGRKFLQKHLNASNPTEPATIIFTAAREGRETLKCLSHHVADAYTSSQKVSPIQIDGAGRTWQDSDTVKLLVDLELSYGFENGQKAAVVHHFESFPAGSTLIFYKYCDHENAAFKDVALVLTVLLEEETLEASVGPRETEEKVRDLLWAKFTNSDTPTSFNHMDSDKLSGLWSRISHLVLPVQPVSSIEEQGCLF
SMILES,composite z-score [1],z-score [2],z-score [3],z-score [4],composite z-score [5],z-score [6],composite z-score [7],composite z-score [8],composite z-score [9],composite z-score [10]
COC(=O)[C@@]1(Cc2ccc(F)cc2)[C@H]2c3cc(C(=O)N4CCCC4)n(CCSCCO)c3C[C@H]2CN1C(=O)c1ccccc1,-0.665,0.856 (inactive),1.25 (inactive),0.727 (inactive),3.54,-0.0319 (inactive),0.314,-0.906,0.225,0.0726
O=C1c2ccccc2[C@@]2(Cc3ccccc3N(CC(F)(F)F)C2=O)[C@H](c2ccc(CO)cc2)N1Cc1ccccc1,0.349,0.633 (inactive),-0.269 (inactive),-1.49 (inactive),-0.117,-1.91 (inactive),-0.147,0.666,-0.242,-0.177
COc1ccc(CCNC(=O)[C@@]2(C)c3ccccc3C(=O)N(Cc3ccc(OC(F)(F)F)cc3)[C@H]2c2ccc(CO)cc2)cc1,1.55,-0.219 (inactive),-0.553 (inactive),0.997 (inactive),2.25,-0.663 (inactive),-0.403,1.11,0.743,0.686
COc1ccc([Si](C)(C)[C@@H]2[C@@H](CC(=O)N3Cc4ccccc4C[C@H]3CO)O[C@]3(C(=O)N(Cc4ccc(I)cc4)c4ccccc43)[C@H]2C)cc1,1.57,0.391 (inactive),0.956 (inactive),2.07 (inactive),0.603,2.19 (inactive),0.0007,1.92,1.1,-0.0982
C=CCOC(=O)[C@@H]1[C@H]2C(=O)O[C@H](c3ccccc3)[C@H](c3ccccc3)N2[C@H](c2ccc(OCCOC(=O)[C@H]3C[C@H]4C(=O)N[C@@H](CCCCN(C)C)C(=O)N4[C@H]3c3cccc(OCCO)c3)cc2)[C@@]12C(=O)Nc1ccccc12,0.831,-0.292 (inactive),1.12 (inactive),0.171 (inactive),0.729,-0.0426 (inactive),0.0897,0.221,-0.414,-0.0039
O=C(c1ccccc1)N1Cc2ccccc2C[C@@]2(N=C(c3ccc(OCCCO)cc3)O[C@H]2c2ccccc2)C1=O,1.54,-0.68 (inactive),-10.3 (active),5.51 (inactive),2.81,-0.231 (inactive),-0.0982,1.73,1.09,0.024
Cc1ccc(S[C@]2(C(=O)NC(C)C)CC(=O)N(Cc3ccccc3)[C@@H]2c2ccc(CO)cc2I)cc1,1.46,-1.12 (inactive),-1.15 (inactive),0.739 (inactive),2.11,0.301 (inactive),-0.102,-1.44,-0.332,-0.0146
COC(=O)[C@@]1(Cc2ccc(OC)cc2)[C@@H]2[C@@H](CC(=O)[C@H]2CC(=O)C(=O)N(C)C)CN1C(=O)c1ccccc1,0.707,-0.0616 (inactive),1.61 (inactive),3.34 (inactive),3.24,-0.163 (inactive),1.11,-0.458,1.01,0.766
C=C1C(=O)C=C2CN(C(=O)c3ccccc3)[C@@](Cc3ccc(F)cc3)(C(=O)OC)[C@@H]12,0.356,-23.7 (active),-15.9 (active),-2.6 (inactive),3.47,-0.57 (inactive),0.513,0.0319,1.05,0.0071
C=C(COC)/C(=C/C[C@@H](OC(C)=O)c1cccc(OCCO)c1)c1cnc2ccccc2c1,1.38,-2.07 (inactive),-6.62 (inactive),-1.38 (inactive),1.07,1.03 (inactive),0.0303,0.822,1.04,-0.0653
CC(C)c1ccc(NN2C(C(O)C3CCCCC3)C=CC3C(=O)N(c4ccccc4)C(=O)C32)cc1 (stereo not given),1.02,0.487 (inactive),0.361 (inactive),-0.287 (inactive),3.07,-1.23 (inactive),0.0779,-0.0338,1.03,0.168
Cc1ccc(S[C@]2(C(=O)NCC(C)C)CC(=O)N(C(C)C)[C@@H]2c2ccc(CO)cc2I)cc1,1.53,-1.68 (inactive),-2.56 (inactive),-0.0302 (inactive),0.979,0.97 (inactive),0.0968,-1.6,-0.0735,-0.127
COc1cccc(C)c1NC(=O)O[C@H]1[C@H](OC(=O)Nc2ccccc2)[C@@H](OC(=O)Nc2ccccc2)[C@@H](OC)O[C@@H]1CO,1.56,1.52 (inactive),0.176 (inactive),4.1 (inactive),3.36,-0.93 (inactive),0.0321,0.902,1.12,0.0182
C=CC[C@]1(C(N)=O)N=C(c2ccc(OCCCO)cc2)O[C@H]1c1ccccc1N=[N+]=[N-],1.37,0.344 (inactive),-1.3 (inactive),0.673 (inactive),3.33,1.94 (inactive),0.239,0.301,0.923,0.0049
CN(C)C(=O)[C@]1(CCS(=O)(=O)c2ccccc2)N=C(c2ccc(OCCCO)cc2)O[C@@H]1c1ccccc1CN=[N+]=[N-],1.55,0.106 (inactive),0.349 (inactive),2.18 (inactive),3.48,0.157 (inactive),-0.0079,0.136,1.09,-0.025
Cc1ccc(S[C@]2(C(=O)NC(C)C)CC(=O)N(Cc3ccccc3)[C@@H]2c2ccc(CO)cc2)cc1,-0.251,-1.58 (inactive),0.433 (inactive),-0.632 (inactive),0.228,1.31 (inactive),-0.0593,-0.371,-0.312,-0.18
C=CCOC(=O)[C@@H]1[C@H]2C(=O)O[C@H](c3ccccc3)[C@H](c3ccccc3)N2[C@H](c2ccc(OCCOC(=O)[C@@H]3C[C@@H]4C(=O)N[C@@H](CC(C)C)C(=O)N4[C@@H]3c3ccc(O)cc3)cc2)[C@@]12C(=O)Nc1ccc(I)cc12,1.56,-0.677 (inactive),1.63 (inactive),18.2 (active),1.82,1.16 (inactive),-0.0321,1.69,1.08,0.105
COc1ccc([Si](C)(C)[C@H]2[C@H](CC(=O)N(CCO)Cc3ccccc3)O[C@@]3(C(=O)N(Cc4cccc(N5CCCCC5=O)c4)c4ccccc43)[C@@H]2C)cc1,1.45,-1.68 (inactive),-0.0671 (inactive),2.14 (inactive),0.876,1.27 (inactive),-0.0719,0.659,0.604,-0.045
Cc1ccc(N2C(=O)c3ccccc3[C@@H](C(=O)NCCN3CCOCC3)[C@@H]2c2ccc(CO)cc2)nc1,0.722,0.333 (inactive),-0.33 (inactive),-1.59 (inactive),0.58,0.346 (inactive),-0.0798,0.0453,0.248,-0.197
COC(=O)[C@@]1(Cc2ccc(F)cc2)[C@H]2c3cc(C(=O)N(C)C)n(Cc4ccsc4Br)c3C[C@H]2CN1C(=O)c1ccccc1,-0.291,0.232 (inactive),0.168 (inactive),1.37 (inactive),3.64,-1.32 (inactive),1.38,-0.322,1.08,1.06
COC(=O)C(CC#Cc1ccc2c(c1)[C@]1(C(=O)N2)[C@H](C(=O)N2CCCCCCC2)[C@H]2C(=O)O[C@H](c3ccccc3)[C@H](c3ccccc3)N2[C@@H]1c1ccc(OCCO)cc1)C(=O)OC,1.52,-0.0902 (inactive),0.563 (inactive),1.28 (inactive),5.35,0.149 (inactive),1.79,2.35,1.01,1.38
COC(=O)C1=CC(c2ccc(CO)cc2)=CC(C2CC2)N(Cc2cc3c(cc2Br)OCO3)C=C1C(=O)OC (stereo not given),1.54,-0.644 (inactive),-2.47 (inactive),-2.01 (inactive),2.87,0.841 (inactive),0.479,0.092,1.11,0.46
O=C1O[C@H](c2ccccc2)[C@H](c2ccccc2)N2[C@H]1[C@@H](C(=O)N1CCCCCCC1)[C@]1(C(=O)Nc3ccc(C#CCCO)cc31)[C@H]2c1ccc(O)cc1,1.54,0.6 (inactive),-0.36 (inactive),1.45 (inactive),5.04,2.08 (inactive),1.78,0.731,1.02,1.38
CN1C(=O)C2C=CC(C(O)c3ccc(I)cc3)N(N(c3ccccc3)c3ccccc3)C2C1=O (stereo not given),0.364,0.413 (inactive),1.38 (inactive),1.45 (inactive),0.155,-1.07 (inactive),0.17,-0.569,-0.239,-0.0903
[N-]=[N+]=NCc1ccccc1C[C@]1(C(=O)N2CCCCC2)COC(c2ccc(OCCCO)cc2)=N1,1.57,0.504 (inactive),-1.92 (inactive),34.8 (active),1.55,3.43 (inactive),0.346,0.683,0.202,0.306
COC(=O)[C@H]1N=C(c2ccc(OCCCO)cc2)O[C@H]1c1ccccc1N=[N+]=[N-],1.08,-0.651 (inactive),-4.13 (inactive),-1.09 (inactive),2.73,0.112 (inactive),0.588,0.0025,-0.0392,0.131
COCCCNC(=O)[C@]1(Cc2ccccc2N=[N+]=[N-])N=C(c2ccc(OCCCO)cc2)O[C@@H]1c1ccccc1,1.46,-1.51 (inactive),-0.982 (inactive),2.48 (inactive),3.23,1.1 (inactive),0.692,-0.0042,0.901,0.377
CCOC(=O)C[C@H]1[C@H](OC(=O)c2ccccc2-c2ccccc2)[C@@H](NC(=O)CC(C)C)c2cc(OCCCO)ccc2N1C(=O)c1ccccc1,0.768,-0.959 (inactive),-0.613 (inactive),-1.52 (inactive),0.583,0.482 (inactive),-0.0859,1.3,1.09,-0.159

# From PubChem BioAssay
